Tested on: tubulin (bovine brain)
Test: tubulin polymerization end-point dOD, fold change relative to DMSO vehicle; higher = more polymerization (stabilization)
Conditions: 50 µM; 60 min; 37 °C
How it was run: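 Using the Cytoskeleton HTS-Tubulin polymerization kit, 4 mg/ml bovine brain tubulin in G-PEM buffer (PIPES pH 6.9, MgCl2, EGTA, GTP) was combined on ice in 384-well plates with compound at a final 50 μM in 0.5% DMSO. After warming to 37°C in a Tecan reader, the plates were read at 340 nm once a minute for 1 hour. Values give the end-point change in optical density as percent fold change over DMSO vehicle, normalized per run with the means and standard deviations of DMSO and reference-control wells.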

| SMILES | tubulin polymerization end-point dOD |
| --- | --- |
| Cc1cc2cc3c(cc2nc1SCC(=O)NC1CCCC1)OCCO3 | 10.3% |
| N#Cc1cc2cc3c(cc2nc1SCC(=O)Nc1ccccc1Cl)OCCO3 | 17.2% |
| C/C(=N\Nc1cc(-c2ccccc2)nc(C)n1)c1ccc(C)cc1 | -7.02% |
| COc1ccccc1-n1c(SCC(=O)Nc2nccs2)nnc1-c1cccnc1 | 5.05% |
| CCOc1ccc(C(=O)N(Cc2cccs2)Cc2cc3cc(C)ccc3[nH]c2=O)cc1 | 27.2% |
| Cc1cc2cc3c(cc2nc1SCC(=O)NCCc1ccccc1)OCCO3 | 130% |
| Cc1cccc2cc3c(N)c(C(=O)Nc4ccccc4N4CCOCC4)sc3nc12 | 411% |
| COc1ccc2cc(CN(Cc3ccco3)C(=O)Nc3ccccc3OC)c(=O)[nH]c2c1 | 43.9% |
| O=C(Nc1ccc(Cl)cc1)N(Cc1cc2cc3c(cc2[nH]c1=O)OCCO3)CC1CCCO1 (centres undefined) | -20.7% |
| COc1cc(C(=O)Nc2ccc3c(c2)Nc2ccccc2CC3)cc(OC)c1OC | -20.1% |
| COc1cccc(/C=N/NC(=O)c2ccc(N3CCCC3=O)cc2)c1 | 11.9% |
| Cc1cc2cc3c(cc2nc1SCC(=O)Nc1c(C)cccc1C)OCO3 | 145% |
| O=C(Nc1ccc(N2CCc3sccc3C2)nc1)c1ccccc1Br | 14.9% |
| Nc1cccc2c1C(=O)c1cccc(NC(=O)c3ccccc3)c1C2=O | 24.7% |
| CCc1ccc2nc(SCC(=O)Nc3ccccc3C)c(C)cc2c1 | -20.5% |
| CCc1ccc2nc(SCC(=O)Nc3cc(C)ccc3C)c(C#N)cc2c1 | -12.2% |
| COc1ccc(C2(C(=O)NC(C)c3nc(-c4ccncc4)n[nH]3)CC2)cc1 (centres undefined) | -41.3% |
| Oc1ccccc1-c1nc2cnccn2c1NCc1ccc2c(c1)OCO2 | -6.54% |
| Cc1ccc2cc(C)c3nn(CCNC(=O)c4ccncc4)c(=O)n3c2c1 | -34.2% |
| N#Cc1ccc(Cc2cnc(NC(=O)c3ccc4ncsc4c3)s2)cc1 | -40.1% |
| COc1ccc2nc(/C=C/c3cccnc3)sc2c1 | -29.9% |
| CCc1cc2cc3c(cc2nc1SCC(=O)Nc1ccccc1Cl)OCCO3 | 11.4% |
| CCOc1ccc(C2=[NH+]c3ccccc3C(c3cccnc3)=NN2)cc1 | 109% |
| O=C(Nc1ccc2c(c1)OCCO2)C(=O)Nc1ccccc1Cl | 13.5% |
| CCCC(NC(=O)c1cnc(SC)nc1)c1ccc2c(c1)OCCO2 (centres undefined) | 2.16% |
| CCc1cc2cc(OC)ccc2nc1SCC(=O)Nc1cc(C)ccc1OC | -2.45% |
| O=C(Nc1ncc(Cc2ccc(F)cc2)s1)c1ccc2c(c1)OCO2 | 20.1% |
| Cc1cc2ccccc2n2c(=O)n(CC(C)NC(=O)c3cnn(C)c3C)nc12 (centres undefined) | -1.81% |
| COc1cc(Br)c(-c2cc3cc(Cl)ccc3oc2=O)cc1OC | 77.7% |
